In the library only some 3.2% were active in any assay of this set; here they are far more common.
esBAF inh: Bmi1 luciferase reporter increase in mESCs, primary screen, esBAF inhibitor project, mouse ES cells, Bmi1 luciferase knock-in, single point; 2% of 350,000 active; 24 h; 100% = twice the neutral-well signal; reporter increase, % at 12.5 µM; in the data active means activation above about 40%;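 further: 0% = median of the plate's neutral control wells and 100% = double that signal; a rise in the Bmi1 reporter signal indicates esBAF inhibition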
Rtt109 HAT inh: inhibitors of C. albicans Rtt109/Vps75 HAT, primary screen, biochemical, ThioGlo CoA-SH fluorescence, plate reader; Histone acetyltransferase RTT109 (Candida albicans (strain SC5314 / ATCC MYA-2876)), …; purified Rtt109/Vps75, 4 h; inhibition, % at 34.9 µM; 0.16% of 330,000 active;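 active means inhibition of at least 50% in every replicate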
SMARCA2 activ: SMARCA2 (BRM) function activators, primary screen, cell-based, luminescence, high throughput; activation, % at 9.1 µM; AID 652017, 2013; MG213 cells, MMTV-luciferase reporter, dexamethasone, overnight; 1% of 370,000 active; in the data active means activation above about 7.8%;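 further: 0% = vehicle wells and 100% = reference activator wells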
dFosB act: activators of delta FosB homodimer, primary screen, biochemical, fluorescence polarization, TAMRA-CDK5 oligo, single point; Protein FosB (Mus musculus), P13346; purified delta FosB; percent of positive-control signal above neutral wells; activation, % at 25 µM; 0.99% of 340,000 active;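 active means mean activation above about 17%, with every replicate also reaching it, limit read from the data, passing the limit was not always enough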
CDK5 p35 inh: inhibitors of human CDK5/p35 kinase, primary screen, biochemical, single concentration; Cyclin-dependent kinase 5 (Homo sapiens) + Cyclin-dependent kinase 5 activator 1 (Homo …; Recombinant CDK5/p35, ADP-Glo luminescence, 60 min; inhibition, % at 10 µM; 0.01% of 330,000 active; AID 488839, 2010;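 active means highest replicate inhibition of at least 50% and at least 75% of replicates reaching 50%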;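 further: plate controls were DMSO neutral control for no effect and GW8510 at 10 µM for full effect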
Target sequence (Q00535 whole entry, looked up): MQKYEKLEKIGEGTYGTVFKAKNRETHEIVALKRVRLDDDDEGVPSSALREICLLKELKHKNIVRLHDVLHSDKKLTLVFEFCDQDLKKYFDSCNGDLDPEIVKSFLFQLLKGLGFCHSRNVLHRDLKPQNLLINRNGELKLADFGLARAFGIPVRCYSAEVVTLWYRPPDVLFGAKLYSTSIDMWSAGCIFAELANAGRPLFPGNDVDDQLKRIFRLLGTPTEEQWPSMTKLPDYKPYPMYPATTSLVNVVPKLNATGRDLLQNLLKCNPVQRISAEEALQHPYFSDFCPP
Target sequence (Q15078 whole entry, looked up): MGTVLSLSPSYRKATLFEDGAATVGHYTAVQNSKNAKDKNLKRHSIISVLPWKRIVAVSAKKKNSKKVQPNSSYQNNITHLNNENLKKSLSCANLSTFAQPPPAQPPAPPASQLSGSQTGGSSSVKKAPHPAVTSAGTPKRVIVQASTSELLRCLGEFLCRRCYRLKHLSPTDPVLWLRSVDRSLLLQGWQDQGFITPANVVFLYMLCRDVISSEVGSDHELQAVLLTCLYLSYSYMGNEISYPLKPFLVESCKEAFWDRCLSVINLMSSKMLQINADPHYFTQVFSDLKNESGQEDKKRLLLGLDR
DYRK1A inh: rat Dyrk1A kinase inhibitors, primary screen, biochemical, single point, plate reader | ADP-Glo luminescence, NFATc1 peptide | inhibition, % at 12.5 µM | 0.43% of 310,000 active | AID 504441, 2011; in the data active means inhibition above about 50%;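 further: plate controls were vehicle with enzyme for no effect and no enzyme for full effect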
SMARCA2 act conf: SMARCA2 (BRM) function activators, confirmation, cell-based, luminescence, triplicate; MG213 cells, MMTV-luciferase with dexamethasone, overnight; MG213 cells expressing E1A, Rb sequestered; DMSO wells 0%, reference activator 100%; activation, % at 9.1 µM; AID 652260, 2013; 30% of 3,500 active; shares compounds with SMARCA2 activ;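 active means activation above its plate's cutoff, the mean activation of tested wells plus 3 SD, cut at about 7.9% in these data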
GAL4-VP16 Luc: GAL4-VP16 luciferase reporter activation, counter-screen for SMARCA2 (BRM) activator project, cell-based, pG5luc, luminescence, high throughput; shares compounds with SMARCA2 activ; 41% of 3,500 active; activation, % at 9.1 µM; AID 686939, 2013; HEK293 GAL4-VP16 pG5luc reporter; scaled: DMSO wells 0%, SAHA wells 100%;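 active means activation above the solvent-only control well mean plus 3 SD, averaged across control plates, cut at about 5.2% in these data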
Starred values were filed as active, the others as inactive; x = no result given.

SMILES	esBAF inh	Rtt109 HAT inh	SMARCA2 activ	dFosB act	CDK5 p35 inh	DYRK1A inh	SMARCA2 act conf	GAL4-VP16 Luc
Cc1cccc(C(=O)Nc2cc(NC(=O)c3cccs3)ccc2C)c1	6.0	-2.4	2.0	-2.6	-2.1	7.7	x	x
O=S(=O)(N[C@@H]1CC[C@@H](CCn2cc(-c3ccccn3)nn2)O[C@H]1CO)c1cccc(F)c1	-2.5	x	x	x	x	x	x	x
COc1cc(/C=N/Nc2ccccn2)ccc1O	x	-41.3	9.6*	1.0	1.0	23.0	7.5	10.3*
C[C@@H]1CN([C@H](C)CO)C(=O)c2cccc(NC(=O)c3ccncc3)c2O[C@H]1CN(C)Cc1ccc(C(F)(F)F)cc1	7.9	x	x	x	x	x	x	x
Cc1cc(C)nc(N/N=C/c2ccccc2)n1	x	2.7	x	-5.8	0.4	-1.3	x	x
Cc1ccccc1Oc1cc(-n2ncc(Cl)c(Cl)c2=O)ncn1	x	-2.5	11.2*	-4.6	-1.0	2.0	-14.8	2.3
COc1ccc(-n2nc(C(=O)Nc3ccc4c(c3)OCO4)c3c4ccccc4n(C)c3c2=O)cc1	-7.9	-0.2	-3.0	6.2	0.4	-1.2	x	x
CS(=O)(=O)n1nc(-c2ccc(Cl)cc2)nc1N	x	8.1	8.5*	3.8	-0.5	7.4	1.5	1.3
CN(C)c1ccc(/C=C/c2nc3ccccc3s2)cc1	-5.9	-0.6	-7.8	-4.2	5.4	4.2	x	x
NC(=O)c1ccccc1N/C=C/C(=O)c1ccccc1	-12.9	4.3	8.0*	-6.7	0.6	8.8	11.4*	9.8*
COc1ccc(CCN=C(N)NS(=O)(=O)c2ccc(C)c(C)c2)cc1OC	-10.5	2.8	0.8	-4.5	-0.3	-2.7	x	x
COc1cc2cccc(OC)c(=O)c2c(O)c1OC	15.4	x	0.1	9.6	-0.8	4.1	x	x
Cc1c(C)n(CCc2ccccc2)c2ncnc(NCCO)c12	75.7*	0.4	10.3*	2.6	0.5	-2.2	8.4*	10.2*
O=C1CC(Sc2ccc(Cl)cc2)C(=O)N1c1ccc2c(c1)OCCO2 (configuration not stated)	x	2.6	8.4*	-4.2	1.6	7.4	-2.6	0.5
NC(=O)C1CCCN(Cc2ccc(Cl)cc2)C1 (configuration not stated)	-12.1	-6.2	8.3*	-2.8	-0.7	-5.5	6.0	-1.1
N#C/C(=C/c1cc[nH]c1)C(N)=S	x	16.7	8.6*	5.6	-0.1	x	-4.3	1.0
O=C(NNCc1ccccc1)c1ccccn1	5.1	3.8	14.6*	2.0	1.7	3.4	3.9	16.1*
c1ccc2[nH]c(-c3ccc4c(c3)OCO4)nc2c1	x	x	8.1*	x	x	x	22.4*	11.8*
O=C(Nc1cccnc1Cl)c1cc(-c2ccc(Cl)cc2)on1	6.9	-4.0	-2.5	-2.5	0.7	-2.3	x	x
COc1ccc(C(=O)Nc2ccc3c(c2)C(=O)N(C)C[C@@H](OC)[C@@H](C)CN[C@@H](C)CO3)cc1	-3.1	x	x	x	x	x	x	x
